According to PubChem BioAssay AID794 (The Scripps Research Institute Molecular Screening Center, 2007):
Some of the results follow. Activity calls are given as the source filed them. Rule as the data show it: active = inhibition above about 19%; inactive = the rest.

Each compound was assayed against Focal adhesion kinase 1 (Homo sapiens) (UniProt Q05397) (assay: human PTK2 activity blockers, single-point recheck – biochemical, confirmation (AID 794)). Conditions: FAK kinase biochemical inhibition assay; at 7 µM; hits give high values.
Focal adhesion kinase 1 (Homo sapiens), sequence (Q05397 whole entry, looked up): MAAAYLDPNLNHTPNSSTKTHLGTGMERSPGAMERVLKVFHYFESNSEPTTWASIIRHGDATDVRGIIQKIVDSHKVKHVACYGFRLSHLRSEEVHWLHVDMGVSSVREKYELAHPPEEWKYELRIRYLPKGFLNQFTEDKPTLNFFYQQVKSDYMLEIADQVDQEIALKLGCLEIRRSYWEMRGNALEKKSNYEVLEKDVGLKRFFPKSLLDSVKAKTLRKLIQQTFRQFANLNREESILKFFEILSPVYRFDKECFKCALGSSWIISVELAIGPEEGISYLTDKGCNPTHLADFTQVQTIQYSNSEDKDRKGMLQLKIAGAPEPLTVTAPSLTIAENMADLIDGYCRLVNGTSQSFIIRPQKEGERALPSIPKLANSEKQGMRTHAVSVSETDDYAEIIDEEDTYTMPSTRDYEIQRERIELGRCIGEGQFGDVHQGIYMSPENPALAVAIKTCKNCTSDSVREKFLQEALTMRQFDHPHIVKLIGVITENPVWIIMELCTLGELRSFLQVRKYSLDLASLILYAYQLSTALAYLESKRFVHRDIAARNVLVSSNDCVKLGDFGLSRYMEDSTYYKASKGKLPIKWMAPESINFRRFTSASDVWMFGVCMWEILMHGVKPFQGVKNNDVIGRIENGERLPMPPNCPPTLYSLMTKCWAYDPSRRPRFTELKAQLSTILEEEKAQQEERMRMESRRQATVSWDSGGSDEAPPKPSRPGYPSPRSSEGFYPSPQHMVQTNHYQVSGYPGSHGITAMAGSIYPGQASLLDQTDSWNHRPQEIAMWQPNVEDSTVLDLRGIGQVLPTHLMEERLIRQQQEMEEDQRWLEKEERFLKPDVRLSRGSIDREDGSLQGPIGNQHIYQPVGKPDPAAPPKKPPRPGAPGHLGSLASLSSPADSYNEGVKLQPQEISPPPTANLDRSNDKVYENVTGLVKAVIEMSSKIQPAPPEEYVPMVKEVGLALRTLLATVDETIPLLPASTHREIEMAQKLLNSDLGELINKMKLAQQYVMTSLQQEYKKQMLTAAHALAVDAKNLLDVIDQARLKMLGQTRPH
For `CCc1ccc2nc3sc(C(=O)Nc4nnc(CC)s4)c(N)c3cc2c1`, the inhibition was 16.1% (inactive). With `CC(=NCc1ccco1)C1=C(O)c2ccccc2C1=O` the inhibition was 15.2% (inactive). In the case of `Cn1cccc1C(=O)Nc1nccs1`, the inhibition was 7.79% (inactive). In the case of `Nc1c(-c2ccc(F)cc2)cnc2ncnn12`, the inhibition was -3.73% (inactive). For `CCCOc1ccc(NC(=O)C2CCCNC2=O)cc1` (configuration not stated), the inhibition was -2.48% (inactive). With `Clc1ccccc1CSc1nnc(-c2ccco2)c(-c2ccco2)n1` the inhibition was 8.81% (inactive). For `Fc1ccc(-c2ccc(-c3nn4c(-c5ccco5)nnc4s3)o2)cc1`, the inhibition was 5.37% (inactive). `Cc1cc(NC(=O)c2cnn3cccnc23)n(-c2ccccc2)n1` was tested, and the inhibition was 13.6% (inactive). `Cc1ccc(-n2nc3ccc(NC(=O)/C=C/c4ccco4)cc3n2)cc1C` was tested, and the inhibition was 5.82% (inactive). For `COc1ccc(NC(=O)ON=C2c3ccccc3-c3ccccc32)cc1`, the inhibition was 6.77% (inactive). `CCN(CC)S(=O)(=O)c1ccc2c3c(cccc13)C(=O)S2` was tested, and the inhibition was 14.7% (inactive). With `O=[N+]([O-])c1ccc(C=Nc2ccc(Cl)cc2Cl)s1` the inhibition was 2.19% (inactive). In the case of `Oc1ccccc1/C=N/n1c(-c2cccs2)n[nH]c1=S`, the inhibition was 8.74% (inactive). For `O=[N+]([O-])c1ccc(Oc2ccc(F)cc2Br)c2ccncc12`, the inhibition was 6.15% (inactive). With `COc1cc(N=Cc2c(O)[nH]c3ccccc23)cc(OC)c1OC` the inhibition was 56.3% (active). With `Cc1cccn2c(=O)c3cc(C(=O)N4COCC4(C)C)n(C)c3nc12` the inhibition was 6.3% (inactive). With `CCc1ccccc1NC(=O)CSc1nnc([C@@H](NC(=O)OC(C)(C)C)C(C)CC)o1` (some centres not stated) the inhibition was -1.72% (inactive).
